From ChEMBL document CHEMBL4513135, “CO-ADD screening of IQOG CSIS (Spain) compounds”
“And” between values parts separate entries of the source, which are not always exact repeats. Equal entries are not always repeated. Measured potencies and affinities stand elsewhere.

Tests used:
Staphylococcus aureus = details: Concentration 32 ug.mL-1, ASSAY_TEST Inhibition of Bacterial Growth, detection method Absorption (OD600), MEDIA CAMHB, plate type 384well, NBS, CORNING #3640, time 18 hr
Escherichia coli = details: Concentration 32 ug.mL-1, ASSAY_TEST Inhibition of Bacterial Growth, detection method Absorption (OD600), MEDIA CAMHB, plate type 384well, NBS, CORNING #3640, time 18 hr

Structure (SMILES) | Inhibition (Staphylococcus aureus) | Inhibition (Escherichia coli) | Inhibition (Staphylococcus aureus; 32 ug/mL) | Inhibition (Escherichia coli; 32 ug/mL)
N#Cc1c(-c2ccccc2)c2ccc3ccccc3c2oc1=O | 33.43% | -8.95% |  | 
CCOC(=O)CCc1c[nH]c2ccccc12 | -15.79% | -15.2% |  | 
COc1nc2nc3c(c(N)c2cc1C#N)CN(Cc1ccccc1)CC3 | 9.36% | 4.83% |  | 
CCOC(=O)c1c(C)nc(NCC2CCN(Cc3ccccc3)CC2)c(C#N)c1-c1ccccc1 | 24.62% | -10.38% |  | 
C#CCNc1nc(NCC#C)c(C#N)cc1C#N | -5.55% | -10.16% |  | 
OCc1c(-c2ccc(Br)cc2)nc2ccccn12 | 6.46% | 0.77% |  | 
COc1cccc(C2c3ccc4ccccc4c3OC(=NBr)C2(Br)C#N)c1 (stereo not given) | 27.48% | -7.21% |  | 
COc1ccc(C=C2N=C(c3ccccc3)SC2=O)cc1 | 12.36% | 7.03% |  | 
N#CC1=C(N)Oc2ccc3ccccc3c2C1 | 5.91% | -5.32% |  | 
CC#CCN(Cc1ccccc1)c1nc(N)c(C#N)cc1C#N | 14.89% | -4.77% |  | 
COc1ccccc1C1c2ccc3ccccc3c2OC(=NBr)C1(Br)C#N (stereo not given) | 25.54% | -9.86% |  | 
O=Cc1c[nH]c2ccccc12 [3-FORMYLINDOLE] | 16.72% | 17.3% |  | 
CCOC(=O)N/N=C/c1ccccc1 | -2.34% | -1.06% |  | 
COc1ccc2c(c1)cc(CNc1ccccc1)n2C | 20.09% | -6.35% |  | 
COc1ccc(C2c3c(ccc4ccccc34)OC(=N)C2(Br)C#N)cc1OC (stereo not given) | 9.13% | -16.19% |  | 
CCCCCCC(C)NNC(=O)c1cc2ccccc2[nH]1 (stereo not given) | -0.84% | 6.64% |  | 
CCOC(=O)c1c[nH]c2ccc(OC)cc12 | 4.86% | 9.94% |  | 
N#CC1=C(N)Oc2c(ccc3ccccc23)C1c1cccc([N+](=O)[O-])c1 (stereo not given) | 17.39% | -10.4% |  | 
CC#CCN.Cl | 31.78% | 20.2% |  | 
COc1cccc(C2C(C#N)=C(N)Oc3ccc4ccccc4c32)c1 (stereo not given) | 40.42% | -5.36% |  | 
C#CC[n+]1ccccc1N.[Br-] | 6.4% | 12.69% |  | 
COc1ccc(C2c3ccc4ccccc4c3OC(=NBr)C2(Br)C#N)cc1OC (stereo not given) | 21.78% | -14.95% |  | 
CC1=C(C(=O)N2[C@@H]3C[C@H]4CCC3(CS2(=O)=O)C4(C)C)C(c2ccccc2)C(C#N)=C(N)O1 (stereo not given in full) | -1.02% | 15% |  | 

Structure (SMILES) | Inhibition (Staphylococcus aureus) | Inhibition (Escherichia coli) | Inhibition (Staphylococcus aureus; 32 ug/mL) | Inhibition (Escherichia coli; 32 ug/mL)
COc1cc(C2C(C#N)=C(N)Oc3c2ccc2ccccc32)ccc1O (stereo not given) | 50.2% | -13.64% |  | 
CCOC(=O)c1c(C)nc2nc3c(c(N)c2c1-c1ccc(Cl)cc1)CCCCC3 | 2.05% | -16.85% |  | 
Cc1ccc2nc(Cl)c(/C=N/C(C)(C)C)cc2c1 | 28.46% | 12.92% |  | 
Cc1ccc(C=C2N=C(c3ccccc3)OC2=O)cc1 | 7.55% | 3.61% |  | 
N#Cc1cc(C#N)c(NCCO)nc1N | 40.77% | -7.55% |  | 
C#CCN(C)c1nc(NC2CCN(Cc3ccccc3)CC2)c(C#N)c(-c2ccccc2)c1C#N | 0.44% | -3.84% |  | 
O=C(N/N=C/c1c[nH]c2ccccc12)C(c1ccccc1)c1ccccc1 | 7.26% | 7.64% |  | 
CN(N=O)C(=O)NC1(C(=O)O)CC1c1ccccc1 (stereo not given) | 15% | 11.14% |  | 
O=C1C=C(Nc2ccccc2)C(=O)N1c1ccccc1 | 3.04% | 4.55% |  | 
CCOc1nc(N)c(C#N)cc1C#N | 33.34% | -14.2% |  | 
Cn1ccnc1C1c2ccc3cccnc3c2Oc2nc3c(c(N)c21)CCCCC3 (stereo not given) | 21.02% | -10.34% |  | 
N#Cc1cc(C#N)c(N2CCCC2)nc1N | 51.19% | -9.12% |  | 
COc1cc(C2CC2(N)C(=O)O)ccc1O (stereo not given) | 4.38% | -1.72% |  | 
CC(=O)NC=C1C(=O)OC(C)(C)OC1=O | 14.96% | 11.61% |  | 
CCOC(=O)c1cc2ccccc2[nH]1 | 8.39% | 13.65% |  | 
CC(=O)Nc1nn(C)c2nc3nc4c(c(N)c3cc12)CCCC4 |  |  | 26.15% and 21.32% | -7.37% and -4.67%
NOC(=O)C1CCN(Cc2ccccc2)CC1 | 21.2% | 1.52% |  | 
C#CCN(C)Cc1cc2cc(OCCCC3CCN(Cc4ccc(OC)c5ncccc45)CC3)ccc2n1C | 8.98% | -14.67% |  | 
Cc1ccc(CNNC(=O)c2cc3ccccc3n2C)cc1 | -9.87% | -8.9% |  | 
COC(=O)C(=Cc1ccc(OC)cc1)NC(=O)c1ccccc1 | 17.26% | 11.52% |  | 
N#CC1=C(N)Oc2ccc3ccccc3c2C1c1ccccc1 (stereo not given) | 40.09% | -6.38% |  | 
CC#CCN(C)Cc1cc2cc(OCc3ccccc3)ccc2n1C.O=C(O)C(=O)O | 7.01% | 5.45% |  | 
